The panel holds about 79,000 compounds, 15% with a hit somewhere; the sample as a whole holds those more often. The source made the active and inactive calls. Rule as the data show it: active = growth inhibition above about 70%; inactive = the rest. Where a SMILES comes first, the peptide text is derived from it. [ ]: non-standard residue; d: D form. The star is where a group is joined. ξ: configuration not given here. NMeY = CN[C@@H](Cc1ccc(O)cc1)C(=O)O; Cbz = O=C(OCc1ccccc1)*; ξA = CC(N)C(=O)O

The assay is described as follows: NCI Yeast Anticancer Drug Screen. Data for the mlh1 rad18 strain (AID 175). The conditions noted are these: S. cerevisiae mlh1 rad18 strain growth inhibition; at 50.0 µM; active compounds read high. In outline:
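Yeast w/ defined DNA-repair lesions; compound exposure; growth vs vehicle controls → % inhibition.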
`Oc1cccc(NCNC2Nc3ccccc3N2)c1`: the growth inhibition was 13.6% (inactive).

With `CCCCCCC1CCC(=O)CC1`, the growth inhibition is 34.5% (inactive).

Take `CCOS(=O)(=O)CC(C)C(C)C` (stereo not given): the growth inhibition is -9.1% (inactive).

Consider `O=c1[nH]/c(=C/c2ccc3c(c2)OCO3)c(=O)[nH]/c1=C/c1ccc2c(c1)OCO2`, for which the growth inhibition is 20.2% (inactive).

Regarding `Nc1nc(C(=O)O)c(N=Nc2ccccc2)c(=O)[nH]1`, the growth inhibition was -20.8% (inactive).

Consider `COc1ccc2c(c1)CCC1=C2CC2C(=O)C1(C)CCC2(C)OC(C)=O` (stereo not given), for which the growth inhibition is -14.2% (inactive).

In the case of `COc1ccc(-c2cc(=O)c3cc(C)c(C)c(C#N)c3o2)cc1`, the growth inhibition was -37.5% (inactive).

As for `CCC(C(=O)O)C(=O)O`, the growth inhibition is 10.3% (inactive).

For `O=C(Nc1cc(C(F)(F)F)ccc1Cl)c1ccccc1F`, the growth inhibition is 18.6% (inactive).

In the case of `Nc1nc(-c2ccccc2)cc(-c2cc(Cl)ccc2O)n1`, the growth inhibition was 6.55% (inactive).

With `O=C1NC(Cc2ccc(O)cc2)C(=O)N1c1ccccc1O` (stereo not given), the growth inhibition was 3.5% (inactive).

`CC1=NN(C(=O)c2ccc(Cl)cc2)C(=O)/C1=C/c1ccco1`: the growth inhibition is -24.1% (inactive).

Take `CC1CCC2C(C)C3C(CC4C5CC=C6CC(O)CCC6(C)C5CCC43C=O)N2C1` (stereo not given): the growth inhibition is 19.4% (inactive).

With `ClC(c1ccccc1)c1cccc2ccccc12` (stereo not given), the growth inhibition is 41.6% (inactive).

With `O=C(O)CNc1ncnc2[nH]ncc12`, the growth inhibition was 6% (inactive).

With `C=C(CN(CC)CC)C1(c2ccccc2)CC2(CCCC2)C(=O)O1` (stereo not given), the growth inhibition was 5.65% (inactive).

On to `CCOC(=O)c1c(C)c2c(n1C)CCC(C(=O)OCC)C2=O` (stereo not given), for which the growth inhibition is 0.45% (inactive).

For `O=C(NNC(O)C(F)(F)F)c1ccccc1` (stereo not given), the growth inhibition was 1.5% (inactive).

On to `CCC(C)CCC(=O)C(C)C=O` (stereo not given), for which the growth inhibition was -3.85% (inactive).

For `O=C(/C(=C/c1ccc(Cl)cc1)c1ccccc1)c1ccccc1`, the growth inhibition was -2.75% (inactive).

`O=C(NNC(=S)Nc1ccc(Cl)cc1)C12CC3CC(CC(C3)C1)C2`: the growth inhibition is 8.7% (inactive).

`O=c1cc(NCc2c(Cl)cccc2[N+](=O)[O-])[nH]c(=O)[nH]1`: the growth inhibition is -5.3% (inactive).

For the molecule `OCC1CCCC(n2cnc3c(=S)nc[nH]c32)O1` (stereo not given), the growth inhibition was 6.4% (inactive).

Regarding `COc1cc(CC2C(=O)OCC2C2(c3ccc4c(c3)OCO4)SCCCS2)cc(OC)c1OC` (stereo not given), the growth inhibition was 26.8% (inactive).

Regarding `COc1ccc(C[C@@H](C(=O)N[C@@H](C)C(N)=O)N(C)C(=O)[C@@H]2CCCN2C(=O)[C@H](CC(C)C)NC(=O)C(C)NC(=O)OCc2ccccc2)cc1` (stereo not given in full) (Cbz-[ξA]LP[NMeY](Me)A-NH2), the growth inhibition was -44.2% (inactive).

Take `CC1=COC(=O)[C@@H]2[C@@H](C)CC[C@@H]12`: the growth inhibition is -4.2% (inactive).

Consider `C=C(C)CC1CC(=O)OC1=O` (stereo not given), for which the growth inhibition was 4.35% (inactive).

As for `CNCCC(C(=O)O)c1ccccc1` (stereo not given), the growth inhibition is 9.1% (inactive).

For `COc1ccc(OC)c(-c2nc3ccccc3c(=O)[nH]2)c1`, the growth inhibition is 0% (inactive).

As to `Nc1ccc2c(c1)NCC2`, the growth inhibition was -16.6% (inactive).

With `CSc1[nH]c2ncnc(Cl)c2c1C#N`, the growth inhibition is 21.7% (inactive).

On to `COc1ccc(Nc2nc(C#N)c(N)s2)cc1`, for which the growth inhibition was -9.5% (inactive).

Regarding `OC12CC/C(=N/OCc3ccccc3)CC1c1ccccc12` (stereo not given), the growth inhibition was 0.45% (inactive).

Regarding `O=C(O)c1ccccc1C(=O)OCc1ccccc1`, the growth inhibition is 11.9% (inactive).

Consider `O=C(CCl)OCC(CCl)OC(=O)CCl` (stereo not given), for which the growth inhibition was 0.6% (inactive).

Consider `Cn1cnc2c(Cl)ncnc21`, for which the growth inhibition is 5.65% (inactive).

Consider `CC1CCCC(C(O)(C(=O)O)C2CCCCC2)C1` (stereo not given), for which the growth inhibition was 26.6% (inactive).

For `CC(C(=O)O)C(C)C(=O)Nc1ccccc1` (stereo not given), the growth inhibition was 28.4% (inactive).

As to `COC(=O)C(=O)C1(c2ccccc2)CCCC(CN(C)C)=C1O` (stereo not given), the growth inhibition is -12.7% (inactive).

For `[Cl][Bi]([O]c1ccccn1)[O]c1ccccn1`, the growth inhibition is -25.8% (inactive).
